Results reported in the supplement of paper PMC10849652.
Of roughly 8,800 targets only a part is listed; those with a hit were picked by preference. About 0.5% of all pairs of compound and target were hits.

compound: Cn1cc(-c2ccc3c(c2)CCN3C(=O)Cc2cccc(C(F)(F)F)c2)c2c(N)ncnc21; test: log2 fold change, soluble protein after heating vs DMSO (PISA); higher = thermal stabilisation; K562 lysate, 10 uM; active = over 0.2 and 3.5 SD of the protein, either way, in both replicates (recomputed)
Method in brief: (§1)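 Thermal stability, expressed as log-two fold change relative to solvent controls, is given from duplicates. Crude K562 extract in PBS pH 7.4 with 1 mM MgCl2, at 1 mg/mL protein, was treated with 10 μM compound for 30 min and heated in aliquots for 3 min across 48°C-58°C. After pooling, adjustment to 0.5% NP-40 at 4°C and centrifugation at 21,000xg for 90 min, supernatant protein was measured by TMTpro 16plex LC-MS/MS with channel sums equalised.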

Chain of UniProt Q99714 (Q99714 whole entry, looked up): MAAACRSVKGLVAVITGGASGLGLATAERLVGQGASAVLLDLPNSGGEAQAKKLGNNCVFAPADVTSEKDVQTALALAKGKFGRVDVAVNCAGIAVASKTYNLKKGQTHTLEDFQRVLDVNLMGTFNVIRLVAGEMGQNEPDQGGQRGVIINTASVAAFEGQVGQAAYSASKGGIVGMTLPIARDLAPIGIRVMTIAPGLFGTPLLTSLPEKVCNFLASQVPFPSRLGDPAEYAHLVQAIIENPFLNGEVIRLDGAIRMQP
Chain of UniProt Q03013 (Q03013 whole entry, looked up): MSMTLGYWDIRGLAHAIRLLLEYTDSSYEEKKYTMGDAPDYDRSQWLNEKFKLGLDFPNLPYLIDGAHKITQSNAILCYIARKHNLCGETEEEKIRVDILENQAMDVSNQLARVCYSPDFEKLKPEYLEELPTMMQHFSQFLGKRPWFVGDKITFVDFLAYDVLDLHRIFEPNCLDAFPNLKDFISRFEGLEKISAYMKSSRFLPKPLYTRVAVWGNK
Chain of UniProt P15260 (P15260 whole entry, looked up): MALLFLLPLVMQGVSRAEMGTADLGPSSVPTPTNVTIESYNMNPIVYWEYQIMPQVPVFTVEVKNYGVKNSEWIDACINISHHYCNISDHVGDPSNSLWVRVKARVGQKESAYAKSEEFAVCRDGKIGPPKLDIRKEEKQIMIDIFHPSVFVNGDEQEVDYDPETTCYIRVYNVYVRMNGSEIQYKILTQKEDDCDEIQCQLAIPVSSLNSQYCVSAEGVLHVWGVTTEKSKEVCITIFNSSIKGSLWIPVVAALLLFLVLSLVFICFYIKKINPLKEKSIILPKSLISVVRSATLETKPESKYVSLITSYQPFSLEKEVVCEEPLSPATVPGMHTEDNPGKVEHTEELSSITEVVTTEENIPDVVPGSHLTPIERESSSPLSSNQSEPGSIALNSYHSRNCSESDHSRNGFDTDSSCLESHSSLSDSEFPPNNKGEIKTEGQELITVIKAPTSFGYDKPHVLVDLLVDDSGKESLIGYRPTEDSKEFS
Chain of UniProt P04792 (P04792 whole entry, looked up): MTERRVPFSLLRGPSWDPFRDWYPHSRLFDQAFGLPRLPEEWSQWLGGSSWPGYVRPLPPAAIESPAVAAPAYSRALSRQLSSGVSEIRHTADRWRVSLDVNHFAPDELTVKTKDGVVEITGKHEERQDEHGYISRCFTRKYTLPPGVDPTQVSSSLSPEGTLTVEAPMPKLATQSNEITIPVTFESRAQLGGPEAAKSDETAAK
Chain of UniProt O15379 (O15379 whole entry, looked up): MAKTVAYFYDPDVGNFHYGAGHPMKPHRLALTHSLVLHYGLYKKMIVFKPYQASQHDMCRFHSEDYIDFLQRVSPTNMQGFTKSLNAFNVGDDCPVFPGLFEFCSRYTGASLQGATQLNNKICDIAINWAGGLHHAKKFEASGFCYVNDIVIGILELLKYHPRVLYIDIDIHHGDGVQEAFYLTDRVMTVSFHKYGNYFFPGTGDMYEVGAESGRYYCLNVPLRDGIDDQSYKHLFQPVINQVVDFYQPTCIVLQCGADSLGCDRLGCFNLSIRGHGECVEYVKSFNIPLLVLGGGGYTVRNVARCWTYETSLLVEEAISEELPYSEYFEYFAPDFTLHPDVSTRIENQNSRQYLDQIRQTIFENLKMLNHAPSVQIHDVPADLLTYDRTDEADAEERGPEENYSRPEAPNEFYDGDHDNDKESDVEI
Chain of UniProt Q9H1B7 (Q9H1B7 whole entry, looked up): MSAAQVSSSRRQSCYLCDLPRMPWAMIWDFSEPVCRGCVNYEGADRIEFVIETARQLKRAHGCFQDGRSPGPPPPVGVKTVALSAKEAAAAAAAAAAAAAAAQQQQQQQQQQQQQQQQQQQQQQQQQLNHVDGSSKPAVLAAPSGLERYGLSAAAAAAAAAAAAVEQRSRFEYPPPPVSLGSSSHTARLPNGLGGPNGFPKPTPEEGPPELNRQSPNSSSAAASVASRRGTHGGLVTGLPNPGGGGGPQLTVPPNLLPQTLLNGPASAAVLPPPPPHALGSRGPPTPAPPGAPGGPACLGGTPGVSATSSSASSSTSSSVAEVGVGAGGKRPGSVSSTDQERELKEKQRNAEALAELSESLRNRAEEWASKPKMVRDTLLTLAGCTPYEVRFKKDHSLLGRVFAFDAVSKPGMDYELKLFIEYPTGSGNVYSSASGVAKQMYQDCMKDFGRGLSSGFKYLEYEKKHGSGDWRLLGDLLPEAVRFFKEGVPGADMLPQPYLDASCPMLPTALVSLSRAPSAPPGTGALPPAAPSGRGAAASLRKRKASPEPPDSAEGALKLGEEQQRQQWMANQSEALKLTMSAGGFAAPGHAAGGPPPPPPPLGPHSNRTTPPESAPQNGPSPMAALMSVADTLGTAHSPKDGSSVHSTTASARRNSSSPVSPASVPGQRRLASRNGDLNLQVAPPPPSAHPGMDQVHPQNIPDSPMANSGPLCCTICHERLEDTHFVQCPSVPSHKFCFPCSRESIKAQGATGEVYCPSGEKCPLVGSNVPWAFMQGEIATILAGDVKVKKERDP
Chain of UniProt Q8WVV9 (Q8WVV9 whole entry, looked up): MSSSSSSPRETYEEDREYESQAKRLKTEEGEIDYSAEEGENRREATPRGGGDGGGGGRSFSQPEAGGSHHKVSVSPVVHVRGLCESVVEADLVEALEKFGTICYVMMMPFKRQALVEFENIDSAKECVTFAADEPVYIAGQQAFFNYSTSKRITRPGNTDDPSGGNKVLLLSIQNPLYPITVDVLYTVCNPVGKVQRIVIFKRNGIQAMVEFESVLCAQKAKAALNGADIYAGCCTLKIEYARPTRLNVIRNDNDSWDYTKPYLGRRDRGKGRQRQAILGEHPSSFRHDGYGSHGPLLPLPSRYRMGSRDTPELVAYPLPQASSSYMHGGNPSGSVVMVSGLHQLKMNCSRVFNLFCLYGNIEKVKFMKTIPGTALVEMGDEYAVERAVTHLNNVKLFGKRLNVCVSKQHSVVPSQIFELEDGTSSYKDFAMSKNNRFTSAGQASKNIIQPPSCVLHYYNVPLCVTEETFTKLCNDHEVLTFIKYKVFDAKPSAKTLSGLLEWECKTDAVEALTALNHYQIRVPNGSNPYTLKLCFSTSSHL
Chain of UniProt O94927 (O94927 whole entry, looked up): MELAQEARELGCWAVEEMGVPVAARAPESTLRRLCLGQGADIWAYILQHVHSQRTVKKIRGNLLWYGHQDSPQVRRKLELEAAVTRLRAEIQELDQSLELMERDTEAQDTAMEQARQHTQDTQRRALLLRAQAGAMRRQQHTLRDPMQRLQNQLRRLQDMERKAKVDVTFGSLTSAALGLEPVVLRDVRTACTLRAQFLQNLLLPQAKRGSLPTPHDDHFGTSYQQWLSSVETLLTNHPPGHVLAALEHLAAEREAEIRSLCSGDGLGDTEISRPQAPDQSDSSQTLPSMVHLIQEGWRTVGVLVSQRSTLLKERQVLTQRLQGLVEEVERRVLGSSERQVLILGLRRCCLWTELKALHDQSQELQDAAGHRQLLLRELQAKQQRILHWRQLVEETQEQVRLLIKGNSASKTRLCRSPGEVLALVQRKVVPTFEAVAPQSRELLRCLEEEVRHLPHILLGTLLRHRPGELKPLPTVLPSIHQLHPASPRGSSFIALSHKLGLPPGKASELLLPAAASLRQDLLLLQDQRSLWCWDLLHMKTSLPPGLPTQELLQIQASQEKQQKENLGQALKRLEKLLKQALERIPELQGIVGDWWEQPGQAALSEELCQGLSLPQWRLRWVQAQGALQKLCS
Chain of UniProt Q13418 (Q13418 whole entry, looked up): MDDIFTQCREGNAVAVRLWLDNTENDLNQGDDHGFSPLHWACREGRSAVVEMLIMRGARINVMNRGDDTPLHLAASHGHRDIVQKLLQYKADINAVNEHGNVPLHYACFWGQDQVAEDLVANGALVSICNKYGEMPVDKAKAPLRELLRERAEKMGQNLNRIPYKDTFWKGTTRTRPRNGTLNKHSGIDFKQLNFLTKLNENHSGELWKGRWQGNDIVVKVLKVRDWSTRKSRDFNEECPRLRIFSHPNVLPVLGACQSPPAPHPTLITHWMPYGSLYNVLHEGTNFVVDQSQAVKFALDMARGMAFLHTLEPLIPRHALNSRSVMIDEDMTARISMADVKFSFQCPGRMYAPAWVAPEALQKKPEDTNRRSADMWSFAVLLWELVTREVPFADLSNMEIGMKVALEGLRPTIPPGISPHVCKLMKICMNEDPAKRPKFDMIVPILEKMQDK
Chain of UniProt Q9H6D7 (Q9H6D7 whole entry, looked up): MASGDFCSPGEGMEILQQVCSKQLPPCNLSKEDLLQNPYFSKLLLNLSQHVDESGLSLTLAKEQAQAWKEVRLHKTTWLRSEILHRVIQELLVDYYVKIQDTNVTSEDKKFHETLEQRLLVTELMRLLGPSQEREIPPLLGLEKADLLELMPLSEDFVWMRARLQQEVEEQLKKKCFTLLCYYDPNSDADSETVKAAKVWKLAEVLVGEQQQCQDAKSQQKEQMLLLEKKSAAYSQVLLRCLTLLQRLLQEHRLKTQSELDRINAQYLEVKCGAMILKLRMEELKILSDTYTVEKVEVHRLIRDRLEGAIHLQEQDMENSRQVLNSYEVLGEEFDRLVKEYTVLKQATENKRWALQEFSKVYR
Chain of UniProt Q9NWZ3 (Q9NWZ3 whole entry, looked up): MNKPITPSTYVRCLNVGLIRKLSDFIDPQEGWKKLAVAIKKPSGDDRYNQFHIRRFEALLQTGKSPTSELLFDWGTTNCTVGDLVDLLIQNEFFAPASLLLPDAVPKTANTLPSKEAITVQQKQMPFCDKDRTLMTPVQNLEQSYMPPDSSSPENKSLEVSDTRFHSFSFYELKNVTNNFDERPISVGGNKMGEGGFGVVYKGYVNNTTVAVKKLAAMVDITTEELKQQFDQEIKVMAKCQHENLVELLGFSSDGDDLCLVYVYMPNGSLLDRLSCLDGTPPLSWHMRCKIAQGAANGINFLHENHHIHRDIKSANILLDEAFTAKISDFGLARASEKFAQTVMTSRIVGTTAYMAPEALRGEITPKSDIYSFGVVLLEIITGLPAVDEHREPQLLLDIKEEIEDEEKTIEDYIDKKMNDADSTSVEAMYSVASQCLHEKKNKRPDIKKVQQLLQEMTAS

log2 fold change, inactive:
IFNGR1 (UniProt P15260) -0.125
GSTCD (UniProt Q8NEC7) -0.098
GSTM4 (UniProt Q03013) 0.118
GNB1 (UniProt P62873) -0.029
HMGN4 (UniProt O00479) 0.003
KATNBL1 (UniProt Q9H079) -0.073
HNRNPAB isoform 3 (UniProt Q99729) -0.028
IRF2BPL (UniProt Q9H1B7) -0.059
HNRNPD isoform 3 (UniProt Q14103) 0.065
HDAC3 (UniProt O15379) 0.007
IGF2BP2 (UniProt Q9Y6M1) 0.031
IRAK4 (UniProt Q9NWZ3) 0.023
HSPB1 (UniProt P04792) 0.015
HK2 (UniProt P52789) 0.033
HAUS4 (UniProt Q9H6D7) 0.052
GNB4 (UniProt Q9HAV0) -0.097
GRK6 isoform 2 (UniProt P43250) -0.014
ILK (UniProt Q13418) 0.014
INPPL1 (UniProt O15357) 0.035
HNRNPLL (UniProt Q8WVV9) -0.001
GTF2I (UniProt P78347) 0.035
GPR108 (UniProt Q9NPR9) -0.057
GMPS (UniProt P49915) 0
HIST2H2BC (UniProt Q6DN03) -0.079
HARS (UniProt P12081) 0.008
HNRNPUL2 (UniProt Q1KMD3) -0.005
ISCA1 isoform 2 (UniProt Q9BUE6) -0.002
HSPA8 (UniProt E9PN89) -0.032
IMMT (UniProt Q16891) 0.01
HAUS5 (UniProt O94927) -0.015
IMPDH2 (UniProt P12268) 0.004
HSD17B10 (UniProt Q99714) -0.017
HK1 isoform 2 (UniProt P19367) -0.008
HIST2H2AA3 (UniProt Q6FI13) -0.041
HELQ (UniProt Q8TDG4) -0.028
ICAM2 (UniProt P13598) -0.035

compound: Cn1cc(CNCC2CCN(c3ncc(C(=O)NO)cn3)CC2)c2ccccc21 [quisinostat]; test: as above
Method in brief: as §1

log2 fold change, inactive:
IFNGR1 (UniProt P15260) 0.047
GSTCD (UniProt Q8NEC7) -0.053
GSTM4 (UniProt Q03013) 0.163
GNB1 (UniProt P62873) 0.107
HMGN4 (UniProt O00479) 0.171
KATNBL1 (UniProt Q9H079) 0.035
HNRNPAB isoform 3 (UniProt Q99729) 0.026
IRF2BPL (UniProt Q9H1B7) 0.032
HNRNPD isoform 3 (UniProt Q14103) 0.005
HDAC3 (UniProt O15379) -0.004
IGF2BP2 (UniProt Q9Y6M1) 0.012
IRAK4 (UniProt Q9NWZ3) -0.066
HSPB1 (UniProt P04792) 0.025
HK2 (UniProt P52789) -0.079
HAUS4 (UniProt Q9H6D7) -0.065
GNB4 (UniProt Q9HAV0) 0.042
GRK6 isoform 2 (UniProt P43250) -0.043
ILK (UniProt Q13418) -0.076
INPPL1 (UniProt O15357) 0
HNRNPLL (UniProt Q8WVV9) -0.063
GTF2I (UniProt P78347) -0.006
GPR108 (UniProt Q9NPR9) -0.063
GMPS (UniProt P49915) 0.041
HIST2H2BC (UniProt Q6DN03) -0.014
HARS (UniProt P12081) -0.021
HNRNPUL2 (UniProt Q1KMD3) -0.046
ISCA1 isoform 2 (UniProt Q9BUE6) 0.025
HSPA8 (UniProt E9PN89) -0.415
IMMT (UniProt Q16891) 0.041
HAUS5 (UniProt O94927) -0.11
IMPDH2 (UniProt P12268) -0.073
HSD17B10 (UniProt Q99714) -0.01
HK1 isoform 2 (UniProt P19367) -0.013
HIST2H2AA3 (UniProt Q6FI13) 0.064
HELQ (UniProt Q8TDG4) -0.024
ICAM2 (UniProt P13598) 0.007
